Experimental data taken from PubChem BioAssay (Tox21).
Results filed as inconclusive are left out. The source made the active and inactive calls. Unless noted, calls come from the whole dose curve; as a rule, active = well fitted curve in the direction sought with a large enough effect in the repeat runs; inconclusive = weak or mixed curves; inactive = no such curve, though single readings can be large; an effect the other way counts as inactive or inconclusive.

Legend:
[1] = qHTS assay to identify small molecule agonists of the peroxisome proliferator-activated receptor delta (PPARd) signaling pathway - cell viability counter screen (AID 743211); settings: PPARd-bla HEK293H viability, CellTiter-Glo luminescence, 17 h; series mostly up to 62.6 µM; note: nearly all actives have a fitted effect of over 55% in size
In short: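 Viability of GeneBLAzer PPARd UAS-bla HEK293H cells was assessed after 17 h compound incubation at 37C, using CellTiter-Glo reagent added after the reporter read and luminescence recorded 30 min later.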

[2] = biological target: Peroxisome proliferator-activated receptor delta (Homo sapiens) (UniProt Q03181); experiment: qHTS assay to identify small molecule agonists of the peroxisome proliferator-activated receptor delta (PPARd) signaling pathway (AID 743212; calls by dose curve); settings: HEK293H PPARd-UAS-bla, beta-lactamase FRET ratio, 17 h; series mostly up to 62.6 µM
In short: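 HEK293H UAS-bla reporter cells, human PPARd system; compounds delivered in DMSO after 5 h plating, then at 37 C. Beta-lactamase FRET read, 2 h RT substrate step.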

[3] = qHTS assay to identify small molecule antagonists of the peroxisome proliferator-activated receptor delta (PPARd) signaling pathway - cell viability counter screen (AID 743213); settings: PPARd-bla HEK293H viability, CellTiter-Glo luminescence, 17 h; series mostly up to 62 µM; note: nearly all actives have a fitted effect of over 50% in size
In short: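 Same-well viability: cells pre-incubated 5 h, dosed with compound plus 300 nM L165041, kept 17 h at 37 C, FRET substrate 2 h RT, then CellTiter-Glo 30 min RT and luminescence.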

[4] = biological target: Peroxisome proliferator-activated receptor delta (Homo sapiens) (UniProt Q03181); experiment: qHTS assay to identify small molecule antagonists of the peroxisome proliferator-activated receptor delta (PPARd) signaling pathway (AID 743215; active = well fitted inhibition curve with a large enough effect in the signal ratio in the repeat runs, not every such curve was filed as active; the % refers to the signal ratio;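 note: cells stimulated with agonist L165041 at 300 nM final during compound exposure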); settings: HEK293H PPARd-UAS-bla, beta-lactamase FRET ratio, antagonist, 17 h; series mostly up to 62 µM
In short: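 PPARd UAS-bla HEK293H cells were pre-incubated 5 h at 37 C, then given test compounds in DMSO plus agonist L165041 (300 nM final). After 17 h at 37 C, beta-lactamase FRET substrate was added; fluorescence read after 2 h at room temperature.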

[5] = qHTS assay to identify small molecule agonists of the farnesoid-X-receptor (FXR) signaling pathway - cell viability counter screen (AID 743218); settings: FXR-bla HEK293T viability, CellTiter-Glo luminescence, 16 h; series mostly up to 62.6 µM; note: nearly all actives have a fitted effect of over 45% in size; note: potency is the fitted concentration of half-maximal effect
In short: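 FXR-UAS-bla HEK 293T cells, plated 5 h at 37 C, were exposed to compounds for 16 h at 37 C. CellTiter-Glo was then added to the same wells as the bla readout; luminescence read after 30 min at room temperature.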

[6] = biological target: Vitamin D3 receptor (Homo sapiens) (UniProt P11473); experiment: qHTS assay to identify small molecule agonists of the vitamin D receptor (VDR) signaling pathway (AID 743222; calls by dose curve); settings: HEK293T VDR-UAS-bla, beta-lactamase FRET ratio, 16 h; series mostly up to 63.5 µM
In short: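 VDR-bla cells were plated 4 h at 37C/5% CO2, then exposed to compounds in DMSO for 16 h. After LiveBLAzer B/G FRET substrate addition and 2 h at room temperature, beta-lactamase reporter fluorescence was read.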

[7] = biological target: Vitamin D3 receptor (Homo sapiens) (UniProt P11473); experiment: qHTS assay to identify small molecule antagonists of the vitamin D receptor (VDR) signaling pathway (AID 743223; active = well fitted inhibition curve with a large enough effect in the signal ratio in the repeat runs, not every such curve was filed as active; the % refers to the signal ratio); settings: VDR-UAS-bla HEK293T, beta-lactamase FRET ratio, 16 h; series mostly up to 61 µM
In short: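 Fluorescence from LiveBLAzer B/G FRET substrate, read after 2 h at room temperature, reflects beta-lactamase reporter activity in VDR-bla cells treated 16 h at 37C with compounds and agonist 1alpha,25-dihydroxyvitamin D3 (3 nM final).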

[8] = biological target: Bile acid receptor (Homo sapiens) (UniProt Q96RI1); experiment: qHTS assay to identify small molecule antagonists of the farnesoid-X-receptor (FXR) signaling pathway (AID 743217; active = well fitted inhibition curve with a large enough effect in the signal ratio in the repeat runs, not every such curve was filed as active; the % refers to the signal ratio); settings: HEK293T FXR-UAS-bla, beta-lactamase ratio, CDCA-stimulated, 16 h; series mostly up to 62.6 µM
In short: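 FXR-UAS-bla HEK 293T cells pre-incubated 5 h at 37 °C, then exposed to compounds with chenodeoxycholic acid (50 uM final) for 16 h at 37 °C. Beta-lactamase reporter read by LiveBLAzer B/G FRET substrate fluorescence after 2 h at room temperature.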

[9] = biological target: Bile acid receptor (Homo sapiens) (UniProt Q96RI1); experiment: qHTS assay to identify small molecule agonists of the farnesoid-X-receptor (FXR) signaling pathway (AID 743220; active = well fitted activation curve with a large enough effect in the signal ratio in the repeat runs, not every such curve was filed as active; the % refers to the signal ratio); settings: HEK293T FXR-UAS-bla, beta-lactamase FRET ratio, 16 h; series mostly up to 62.6 µM
In short: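 Beta-lactamase reporter under UAS control in GeneBLAzer FXR HEK 293T cells (5000/well) measured with LiveBLAzer FRET substrate after 2 h at room temperature. Compound exposure lasted 16 h at 37C.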

[10] = qHTS assay to identify small molecule antagonists of the farnesoid-X-receptor (FXR) signaling pathway - cell viability counter screen (AID 743221; active = well fitted cell-killing curve with a large enough effect in the repeat runs, not every such curve was filed as active; note: nearly all actives have a fitted effect of over 50% in size); settings: FXR-bla HEK293T viability, CellTiter-Glo luminescence, 16 h; series mostly up to 62.6 µM
In short: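 Quantitative HTS of the Tox21 10K library run in parallel with the beta-lactamase reporter read. HEK 293T cells carrying a UAS-driven bla reporter got compound and 50 uM CDCA (final) for 16 h; ATP-based luminescence followed.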

Measured: Potency

Chain of Bile acid receptor (Homo sapiens) (Q96RI1 whole entry, looked up): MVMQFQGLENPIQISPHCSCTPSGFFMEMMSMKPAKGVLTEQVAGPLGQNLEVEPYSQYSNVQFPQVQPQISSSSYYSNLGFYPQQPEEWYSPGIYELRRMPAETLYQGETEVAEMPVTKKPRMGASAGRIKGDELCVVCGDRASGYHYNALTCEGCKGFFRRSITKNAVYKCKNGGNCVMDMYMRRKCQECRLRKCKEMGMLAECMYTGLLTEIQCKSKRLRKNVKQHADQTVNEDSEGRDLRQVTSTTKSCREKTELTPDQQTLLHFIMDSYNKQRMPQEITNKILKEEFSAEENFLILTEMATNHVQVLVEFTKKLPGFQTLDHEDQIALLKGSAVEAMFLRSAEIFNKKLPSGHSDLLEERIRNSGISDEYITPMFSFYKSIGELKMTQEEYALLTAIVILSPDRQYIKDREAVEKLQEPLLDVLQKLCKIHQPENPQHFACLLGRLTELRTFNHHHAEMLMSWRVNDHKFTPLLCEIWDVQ
Chain of Peroxisome proliferator-activated receptor delta (Homo sapiens) (Q03181 whole entry, looked up): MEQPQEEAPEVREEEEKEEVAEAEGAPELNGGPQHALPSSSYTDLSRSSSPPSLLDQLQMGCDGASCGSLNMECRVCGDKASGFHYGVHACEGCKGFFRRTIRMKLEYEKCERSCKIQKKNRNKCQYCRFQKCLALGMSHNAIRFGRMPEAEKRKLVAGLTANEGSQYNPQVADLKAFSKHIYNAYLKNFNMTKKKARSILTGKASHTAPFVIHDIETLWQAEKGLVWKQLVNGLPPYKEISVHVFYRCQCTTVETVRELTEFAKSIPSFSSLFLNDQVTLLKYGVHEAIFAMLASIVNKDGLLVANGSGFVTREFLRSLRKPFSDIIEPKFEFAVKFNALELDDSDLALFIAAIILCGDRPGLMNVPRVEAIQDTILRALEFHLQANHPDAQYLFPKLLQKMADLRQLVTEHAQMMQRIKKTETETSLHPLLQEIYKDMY
Chain of Vitamin D3 receptor (Homo sapiens) (P11473 whole entry, looked up): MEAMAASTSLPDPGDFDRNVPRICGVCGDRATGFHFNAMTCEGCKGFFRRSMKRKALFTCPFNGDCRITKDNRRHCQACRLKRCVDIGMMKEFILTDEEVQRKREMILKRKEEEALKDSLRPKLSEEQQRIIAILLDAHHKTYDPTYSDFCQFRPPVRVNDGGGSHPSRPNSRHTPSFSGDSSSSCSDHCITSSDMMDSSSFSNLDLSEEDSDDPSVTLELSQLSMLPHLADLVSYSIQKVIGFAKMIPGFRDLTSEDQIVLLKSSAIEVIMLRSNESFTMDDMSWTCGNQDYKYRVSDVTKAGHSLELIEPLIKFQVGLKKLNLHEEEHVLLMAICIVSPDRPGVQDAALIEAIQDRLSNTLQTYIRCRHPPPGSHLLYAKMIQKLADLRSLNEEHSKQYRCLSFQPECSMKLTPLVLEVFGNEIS

COC(=O)Cc1cccc2ccccc12
not listed: [8] | [9] | [10]
inactive: all other assays above

C1=COCCC1
not listed: [4]
inactive: all other assays above

O=C(OCCOCCOCCOC(=O)c1ccccc1)c1ccccc1
not listed: [4]
inactive: all other assays above

COC(=O)/C=C/C(C)=C\C=C\C(C)=C\C=C\C=C(C)\C=C\C=C(C)\C=C\C(=O)O
not listed: [4] | [6]
inactive: all other assays above

CCOc1ccccc1O
not listed: [4] | [6] | [7]
inactive: all other assays above

COc1ccc(/C=C/S(=O)(=O)NC(=O)c2ccc(C)cc2Cl)cc1
not listed: [4] | [6]
inactive: all other assays above

O=C1c2ccccc2C(=O)C1c1ccc2cc(S(=O)(=O)O)cc(S(=O)(=O)O)c2n1
inactive: [1] | [2] | [3] | [4] | [10]

CCN(CC)CC(=O)OCC(=O)[C@@]1(O)CC[C@H]2[C@@H]3CCC4=CC(=O)CC[C@]4(C)[C@H]3[C@@H](O)C[C@@]21C
inactive: [1] | [2] | [3] | [5]

O=C(OC1C[C@H]2CC[C@@H](C1)[N+]21CCCC1)C(O)(c1ccccc1)c1ccccc1 (some centres not stated)
not listed: [4] | [8] | [9]
inactive: all other assays above

Nc1ccc(C(=O)Oc2ccccc2)c(O)c1
not listed: [4]
inactive: all other assays above

CCC(CC)C(=O)O
not listed: [4] | [8] | [9]
inactive: all other assays above

CCCCCCCCCCCCSC#N
not listed: [6] | [8] | [9]
inactive: all other assays above

OCCOc1cccc(OCCO)c1
inactive: [1] | [2] | [3] | [5] | [10] | [6]

N#CCCCC(C#N)CCC#N (configuration not stated)
inactive: [1] | [2] | [3] | [5] | [10]

FC1(F)C(F)(F)C(F)(F)C2(F)C(F)(C1(F)F)C(F)(F)C(F)(F)C1(F)C(F)(F)C(F)(F)C(F)(F)C(F)(F)C12F (configuration not stated)
inactive: [1] | [2] | [3] | [5] | [10] | [6]

C[C@@H](O)[C@H]1C(=O)N2C(C(=O)O)=C(S[C@@H]3CN[C@H](CNS(N)(=O)=O)C3)[C@H](C)[C@H]12
inactive: [1] | [2] | [3] | [8] | [9] | [10]

C=CC(O)CCCCC (configuration not stated)
not listed: [4] | [6] | [7]
inactive: all other assays above

O=C(Cl)c1cc(Cl)cc(Cl)c1
not listed: [4] | [8] | [9]
inactive: all other assays above

CC(C)(O)C(=O)O
not listed: [8] | [9]
inactive: all other assays above

CCOCCn1c(N2CCCN(C)CC2)nc2ccccc21
not listed: [5] | [8] | [9]
inactive: all other assays above

CC(CCl)OC(C)CCl (configuration not stated)
inactive: [1] | [2] | [3] | [5] | [10]

O=C1OC(=O)C2CC=CCC12 (configuration not stated)
not listed: [5] | [8] | [9]
inactive: all other assays above

CC1(C)C(=O)NC(=O)N1CO
not listed: [5] | [8] | [9]
inactive: all other assays above

CCCCCC1CCC(=O)O1 (configuration not stated)
not listed: [4] | [6] | [10]
inactive: all other assays above

Nc1ccc(-c2ccc(F)cc2)cc1
inactive: [1] | [2] | [3] | [8] | [9] | [10]

OCC(O)c1ccccc1 (configuration not stated)
inactive: [1] | [2] | [3] | [5] | [10] | [6]

CCCCCCOC(=O)c1ccccc1
active: [5] 30.9 µM
not listed: [4] | [6] | [9]
inactive: all other assays above

CC1(C)[C@@H]2CC[C@]3(C2)[C@@H]1C(=O)CCC3(C)C
not listed: [4]
inactive: all other assays above

CC(C)Cc1nccs1
not listed: [4]
inactive: all other assays above

CCOc1ccc(NC(C)=O)cc1N
not listed: [8] | [9]
inactive: all other assays above

SCCOCCOCCS
inactive: [1] | [2] | [3] | [5]

O=C1c2ccccc2C(=O)C1c1ccc2ccccc2n1
not listed: [4] | [8] | [9]
inactive: all other assays above

c1ccc(CCNc2nc(-c3ccccc3)cs2)cc1
not listed: [6] | [8] | [9]
inactive: all other assays above

CCOC(OCC)OCC
not listed: [4]
inactive: all other assays above

CCC(C)CCCC(C)(C)O (configuration not stated)
inactive: [1] | [2] | [3] | [5] | [10] | [6]

O=C(O)c1ccccc1[N+](=O)[O-]
not listed: [5] | [8] | [10]
inactive: all other assays above

CC(C)NC(=O)c1ccccc1N
not listed: [4] | [10]
inactive: all other assays above

CC(C)=CCCC(C)C=O (configuration not stated)
not listed: [4]
inactive: all other assays above

COc1ccc(/C(C)=C/C(=O)O)c(OC)c1
not listed: [8] | [9]
inactive: all other assays above

CC(Cc1ccccc1)(NC(=O)CN)c1ccccc1 (configuration not stated)
not listed: [3] | [8]
inactive: all other assays above

NC(=O)c1cc[n+](CC2=C(C(=O)[O-])N3C(=O)[C@@H](NC(=O)Cc4cccs4)[C@H]3SC2)cc1
not listed: [2] | [7]
inactive: all other assays above

CCCCCCCCS
not listed: [2]
inactive: all other assays above

CCCCCCCCCCCC(=O)OCC
not listed: [4] | [8] | [9]
inactive: all other assays above

O=C(O)c1ccccc1-n1cc(C(=O)O)c(=O)c2cc(Nc3c(F)cc(F)cc3Cl)c(Cl)cc21
not listed: [2]
inactive: all other assays above

c1ccc(-c2ccc(-c3ccccc3)cc2)cc1
not listed: [2] | [6]
inactive: all other assays above

CC1(C)CC(=O)CC(C)(C)N1
inactive: [1] | [2] | [4] | [5] | [10] | [6]

O=C(O)c1c2ccccc2cc2ccccc12
not listed: [2] | [6] | [10]
inactive: all other assays above

CC(O)C(C)O (configuration not stated)
inactive: [1] | [2] | [10] | [6] | [7]

C=Cc1ccc(C=C)cc1
inactive: [1] | [3] | [4] | [8] | [9] | [6]

O=C(O)CNc1ccccc1
not listed: [3] | [4] | [8]
inactive: all other assays above

COc1ccc(/C=C/c2cc(OC)cc(=O)o2)cc1
not listed: [3] | [5]
inactive: all other assays above

O=[N+]([O-])c1cccc(I)c1
inactive: [1] | [2] | [4] | [5] | [10] | [6]

CCCC(=O)OCCC(C)C
not listed: [3] | [7]
inactive: all other assays above

O=C1CCCN1CCO
inactive: [1] | [3] | [4]

CNc1ccccc1
inactive: [1] | [2] | [3] | [5] | [6] | [7]

C=CC(C)CCC=C(C)C (configuration not stated)
inactive: [1] | [2] | [5] | [10] | [6] | [7]
